We go through 35 compounds from PubChem BioAssay (NCATS).

Results filed as inconclusive are left out. Activity calls are given as the source filed them. Unless noted, the call rests on the fitted dose curve; in most records, active means well fitted curve in the direction sought with a large enough effect; inconclusive means small, poorly fitted or top-dose-only effect, or another doubt; inactive means no such curve, though single readings can be large; an effect the other way counts as inactive or inconclusive.

The target of assay [1] is Cytochrome P450 2D6 (Homo sapiens) (UniProt P10635). The assay is described as follows: Cytochrome P450 family 2 subfamily D member 6 (CYP2D6) small molecule antagonists: luciferase biochemical (cell-free) qHTS assay (AID 1645840; active means well fitted curve in the direction sought with a large enough effect in the repeat runs; an effect the other way counts as inactive or inconclusive; further: nearly all actives have a fitted effect of over 55% in size; further: potency means the concentration at half of the fitted maximal effect; on activity change, negative = inhibition: on the % scale 0 is the no-effect control and ±100 the full control effect). The procedure, abridged: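 P450-Glo CYP2D6 system: proluciferin substrate converted by enzyme to luciferin, read by luminescence proportional to activity. Enzyme-substrate mix with compound 10 min at room temperature, then NADPH regeneration 1 h before detection reagent.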
Sequence of Cytochrome P450 2D6 (Homo sapiens) (P10635 whole entry, looked up): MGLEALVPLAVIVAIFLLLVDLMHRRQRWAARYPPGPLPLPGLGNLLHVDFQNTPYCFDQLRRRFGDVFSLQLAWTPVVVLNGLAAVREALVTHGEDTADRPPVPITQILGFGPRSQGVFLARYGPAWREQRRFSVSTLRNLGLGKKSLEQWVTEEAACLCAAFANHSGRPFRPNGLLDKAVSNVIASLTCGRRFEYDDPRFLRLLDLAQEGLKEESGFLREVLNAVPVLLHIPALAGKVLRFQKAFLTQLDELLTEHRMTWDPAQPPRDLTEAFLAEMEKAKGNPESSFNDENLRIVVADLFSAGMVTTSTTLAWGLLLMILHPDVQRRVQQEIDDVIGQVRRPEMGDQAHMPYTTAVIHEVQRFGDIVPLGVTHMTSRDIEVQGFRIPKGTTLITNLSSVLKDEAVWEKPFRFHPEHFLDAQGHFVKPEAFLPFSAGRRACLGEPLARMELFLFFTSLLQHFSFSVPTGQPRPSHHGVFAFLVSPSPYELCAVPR

Assay [2] concerns the target Cytochrome P450 2C9 (Homo sapiens) (UniProt P11712). The assay is described as follows: Cytochrome P450 family 2 subfamily C member 9 (CYP2C9) small molecule antagonists: luciferase biochemical (cell-free) qHTS assay (AID 1645842; active means well fitted curve in the direction sought with a large enough effect in the repeat runs; an effect the other way counts as inactive or inconclusive; further: nearly all actives have a fitted effect of over 55% in size; further: potency means the concentration at half of the fitted maximal effect; on activity change, negative = inhibition: on the % scale 0 is the no-effect control and ±100 the full control effect). The procedure, abridged: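 P450-Glo CYP2C9 system: proluciferin substrate with enzyme in mix containing 0.4% BSA, 10 min at room temperature, then NADPH regeneration solution added and incubated 1 h at 37C. Detection reagent stopped reaction; luminescence read after 20 min as RLU.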
(Quantitative high-throughput screening tests each substance at several concentrations.)

A short description of assay [3]: Primary qHTS for inhibitors of nuclear receptor binding SET domain protein 2 (NSD2) in an isogenic RCH-ACV NSD2 p.E1099K mutant (9B) (AID 1645876). Further: nearly all actives have a fitted effect of over 70% in size. Further: potency means the concentration at half of the fitted maximal effect. On activity change, negative = viability loss: on the % scale 0 is the no-effect control and ±100 the full control effect.
Assay [4] can be described thus: Primary qHTS for inhibitors of nuclear receptor binding SET domain protein 2 (NSD2) in an RCH-ACV wild type WT cells (2C) (AID 1645877). Further: nearly all actives have a fitted effect of over 70% in size. Further: potency means the concentration at half of the fitted maximal effect.
In a further assay the target is Papain (Carica papaya) (UniProt P00784). As to the kind of experiment: Primary qHTS assay for inhibitors of the protease papain (AID 1645873).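 Further: papain turnover of Z-FR-AMC read as the AMC fluorescence gain over 10 min; on the % scale 0 is the no-effect control and ±100 the full control effect.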
Sequence of Papain (Carica papaya) (P00784 whole entry, looked up): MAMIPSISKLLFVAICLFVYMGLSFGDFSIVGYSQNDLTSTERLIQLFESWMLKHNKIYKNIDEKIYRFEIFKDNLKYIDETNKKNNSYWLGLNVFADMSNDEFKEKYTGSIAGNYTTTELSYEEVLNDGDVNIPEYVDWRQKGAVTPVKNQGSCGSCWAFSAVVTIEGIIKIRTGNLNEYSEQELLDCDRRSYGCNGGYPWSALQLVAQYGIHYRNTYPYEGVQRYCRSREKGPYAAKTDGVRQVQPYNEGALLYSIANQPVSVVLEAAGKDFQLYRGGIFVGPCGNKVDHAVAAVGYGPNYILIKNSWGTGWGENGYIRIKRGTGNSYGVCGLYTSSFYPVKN
The target of assay [5] is Rap guanine nucleotide exchange factor 3 (Homo sapiens) (UniProt O95398). The assay is described as follows: Confirmatory qHTS for antagonist of cAMP-regulated guanine nucleotide exchange factor 3 (EPAC1) (AID 1645880). Further: potency means the concentration at half of the fitted maximal effect; nearly all actives have a fitted effect of over 55% in size. In short, it runs like this:
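Released BODIPY-GDP fluoresces less than Rap1-bound BODIPY-GDP; the signal is followed at 480/540 nm at 5-min intervals over 30 min, after 5 min at room temperature. Reactions contain 100 nM EPAC1, 250 nM RAP1B-BODIPY-GDP and 50 uM GDP; results are normalized to ATA and DMSO.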

Assay [6] shares this target. As to the kind of experiment: Confirmatory qHTS for agonist of cAMP-regulated guanine nucleotide exchange factor 3 (EPAC1) (AID 1645881).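 Further: EPAC1 catalysed release of BODIPY-GDP from Rap1B seen as fluorescence loss; 100% = effect of cAMP agonist control; nearly all actives have a fitted effect of over 75% in size.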
Assay [7] concerns the target Rap guanine nucleotide exchange factor 4 (Homo sapiens) (UniProt Q8WZA2). As to the kind of experiment: Confirmatory qHTS for agonist of cAMP-regulated guanine nucleotide exchange factor 4 (EPAC2) (AID 1645884).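 Further: nucleotide exchange releases bodipy-GDP from Rap1 and this lowers its fluorescence; on the % scale 0 is the no-effect control and ±100 the full control effect; nearly all actives have a fitted effect of over 65% in size.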
For assay [8], the target named is Catechol O-methyltransferase (Homo sapiens) (UniProt P21964). The assay is described as follows: Confirmatory Screen for Target Class Profiling of Small Molecule Inhibitors of Methyltransferases (AID 1745852; calls by dose curve). To be noted: MTase-Glo luminescence, SAH detection, recombinant enzyme; measured here: COMT max response; stronger effect = lower value.
Sequence of Catechol O-methyltransferase (Homo sapiens) (P21964 whole entry, looked up): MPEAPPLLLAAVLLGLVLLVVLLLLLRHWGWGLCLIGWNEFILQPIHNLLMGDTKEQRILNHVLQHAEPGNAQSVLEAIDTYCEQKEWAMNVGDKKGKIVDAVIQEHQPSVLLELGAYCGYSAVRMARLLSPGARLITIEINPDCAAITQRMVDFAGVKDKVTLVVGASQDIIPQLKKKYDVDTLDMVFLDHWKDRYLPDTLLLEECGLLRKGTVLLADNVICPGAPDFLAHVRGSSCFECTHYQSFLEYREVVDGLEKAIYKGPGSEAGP
Assay [9] has as its target Guanidinoacetate N-methyltransferase (Homo sapiens) (UniProt Q14353). The assay is described as above. To be noted: MTase-Glo luminescence, SAH detection, recombinant enzyme; at 57.3 µM (top of the series).
The target of assay [10] is Nicotinamide N-methyltransferase (Homo sapiens) (UniProt P40261). The description is as above. To be noted: MTase-Glo luminescence, SAH detection, recombinant enzyme; measured here: NNMT max response; stronger effect = lower value.
Sequence of Nicotinamide N-methyltransferase (Homo sapiens) (P40261 whole entry, looked up): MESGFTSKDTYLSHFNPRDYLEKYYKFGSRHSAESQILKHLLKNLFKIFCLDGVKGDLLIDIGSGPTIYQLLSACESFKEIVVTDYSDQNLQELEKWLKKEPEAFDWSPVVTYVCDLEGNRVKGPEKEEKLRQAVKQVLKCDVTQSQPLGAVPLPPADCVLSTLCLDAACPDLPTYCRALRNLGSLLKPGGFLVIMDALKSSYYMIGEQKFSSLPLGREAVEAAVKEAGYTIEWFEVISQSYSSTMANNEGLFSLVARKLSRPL
In assay [11] the target is Phenylethanolamine N-methyltransferase (Homo sapiens) (UniProt P11086). The description is as above. To be noted: MTase-Glo luminescence, SAH detection, recombinant enzyme; measured here: PNMT max response; stronger effect = lower value.
Sequence of Phenylethanolamine N-methyltransferase (Homo sapiens) (P11086 whole entry, looked up): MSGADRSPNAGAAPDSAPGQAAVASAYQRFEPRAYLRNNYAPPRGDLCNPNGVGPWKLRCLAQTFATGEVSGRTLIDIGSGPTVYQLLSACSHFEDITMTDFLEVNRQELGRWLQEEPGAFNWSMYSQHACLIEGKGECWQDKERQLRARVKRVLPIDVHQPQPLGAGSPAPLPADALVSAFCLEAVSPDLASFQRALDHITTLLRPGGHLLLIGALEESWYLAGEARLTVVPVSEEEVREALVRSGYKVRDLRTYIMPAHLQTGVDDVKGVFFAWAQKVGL

Sequence of Cytochrome P450 2C9 (Homo sapiens) (P11712 whole entry, looked up): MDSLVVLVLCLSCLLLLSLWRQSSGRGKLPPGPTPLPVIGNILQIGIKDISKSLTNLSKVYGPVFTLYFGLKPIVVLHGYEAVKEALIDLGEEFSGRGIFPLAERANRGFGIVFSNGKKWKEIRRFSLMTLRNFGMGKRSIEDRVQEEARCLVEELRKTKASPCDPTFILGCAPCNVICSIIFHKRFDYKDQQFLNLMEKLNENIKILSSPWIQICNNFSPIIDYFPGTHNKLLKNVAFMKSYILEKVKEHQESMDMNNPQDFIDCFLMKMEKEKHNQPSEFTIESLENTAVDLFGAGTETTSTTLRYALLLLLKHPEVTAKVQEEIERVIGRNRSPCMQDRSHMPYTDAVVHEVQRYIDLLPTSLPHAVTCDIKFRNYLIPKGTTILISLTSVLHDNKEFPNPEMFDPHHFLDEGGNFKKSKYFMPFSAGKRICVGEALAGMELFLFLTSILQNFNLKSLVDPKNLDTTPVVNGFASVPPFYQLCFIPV
Sequence of Rap guanine nucleotide exchange factor 3 (Homo sapiens) (O95398 whole entry, looked up): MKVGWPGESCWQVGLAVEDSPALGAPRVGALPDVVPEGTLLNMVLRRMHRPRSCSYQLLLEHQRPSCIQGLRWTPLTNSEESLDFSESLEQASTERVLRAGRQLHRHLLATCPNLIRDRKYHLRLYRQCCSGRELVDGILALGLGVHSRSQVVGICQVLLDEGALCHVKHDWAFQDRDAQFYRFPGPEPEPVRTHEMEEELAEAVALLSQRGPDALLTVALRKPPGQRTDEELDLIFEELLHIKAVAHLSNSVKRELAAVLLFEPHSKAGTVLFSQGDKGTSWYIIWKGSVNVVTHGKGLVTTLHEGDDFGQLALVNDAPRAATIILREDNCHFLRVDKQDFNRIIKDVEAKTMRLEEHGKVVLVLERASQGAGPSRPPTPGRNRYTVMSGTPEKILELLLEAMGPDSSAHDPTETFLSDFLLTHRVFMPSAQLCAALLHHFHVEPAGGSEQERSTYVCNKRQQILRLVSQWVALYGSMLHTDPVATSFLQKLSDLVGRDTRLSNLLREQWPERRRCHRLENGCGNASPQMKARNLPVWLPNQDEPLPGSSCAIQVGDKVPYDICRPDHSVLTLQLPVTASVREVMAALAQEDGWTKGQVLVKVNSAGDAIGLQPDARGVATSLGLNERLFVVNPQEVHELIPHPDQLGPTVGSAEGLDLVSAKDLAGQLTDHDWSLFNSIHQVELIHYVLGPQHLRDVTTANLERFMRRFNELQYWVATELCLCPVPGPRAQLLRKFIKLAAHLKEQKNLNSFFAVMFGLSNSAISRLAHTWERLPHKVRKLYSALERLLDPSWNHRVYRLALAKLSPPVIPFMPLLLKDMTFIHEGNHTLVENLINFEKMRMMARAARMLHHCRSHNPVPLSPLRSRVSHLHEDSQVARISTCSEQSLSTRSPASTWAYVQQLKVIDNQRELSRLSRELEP
Sequence of Rap guanine nucleotide exchange factor 4 (Homo sapiens) (Q8WZA2 whole entry, looked up): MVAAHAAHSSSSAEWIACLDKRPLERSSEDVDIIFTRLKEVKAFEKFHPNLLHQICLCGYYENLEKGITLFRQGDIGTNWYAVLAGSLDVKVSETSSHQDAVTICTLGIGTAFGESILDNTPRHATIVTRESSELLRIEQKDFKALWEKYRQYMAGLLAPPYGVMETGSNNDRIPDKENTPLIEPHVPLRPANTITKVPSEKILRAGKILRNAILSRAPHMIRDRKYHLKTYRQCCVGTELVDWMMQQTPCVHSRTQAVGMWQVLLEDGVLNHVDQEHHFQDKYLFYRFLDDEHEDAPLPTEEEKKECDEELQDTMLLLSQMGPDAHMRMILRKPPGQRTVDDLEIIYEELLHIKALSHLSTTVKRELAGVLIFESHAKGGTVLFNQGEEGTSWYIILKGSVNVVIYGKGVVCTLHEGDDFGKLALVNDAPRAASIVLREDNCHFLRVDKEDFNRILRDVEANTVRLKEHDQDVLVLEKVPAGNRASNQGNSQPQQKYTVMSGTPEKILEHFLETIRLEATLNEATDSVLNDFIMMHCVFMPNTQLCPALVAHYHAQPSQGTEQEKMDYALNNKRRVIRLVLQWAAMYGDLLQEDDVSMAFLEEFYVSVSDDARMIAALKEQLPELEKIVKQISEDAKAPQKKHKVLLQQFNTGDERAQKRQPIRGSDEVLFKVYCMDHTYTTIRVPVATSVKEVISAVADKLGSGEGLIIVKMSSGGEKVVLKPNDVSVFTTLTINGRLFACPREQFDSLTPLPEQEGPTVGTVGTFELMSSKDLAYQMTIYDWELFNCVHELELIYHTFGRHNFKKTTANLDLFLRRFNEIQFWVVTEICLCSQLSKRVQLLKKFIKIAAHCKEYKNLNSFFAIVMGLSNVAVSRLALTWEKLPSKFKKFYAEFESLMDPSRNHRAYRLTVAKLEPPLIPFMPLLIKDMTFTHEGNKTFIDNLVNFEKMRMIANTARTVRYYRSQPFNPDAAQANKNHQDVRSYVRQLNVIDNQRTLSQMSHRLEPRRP

Turning to `CC1CC(OC(=O)C(O)c2ccccc2)CC(C)(C)N1C` (stereo unspecified), the Potency entry in assay [1], in [2], in [3] and in [4] was “inactive” throughout.

On to `COc1cc2[nH]c(=O)[nH]c(=O)c2cc1OC`, for which the Potency entry in [1], in assay [2], in assay [3] and in assay [4] was “inactive” throughout.

Regarding `CC1(C)OC(=O)NC1=O`, the Potency entry in [1], in assay [2], in assay [3] and in [4] was “inactive” throughout.

As for `CCCCC(CC)COC(=O)c1ccccc1O` (stereo unspecified), the Potency entry in assay [1], in assay [2], in assay [3] and in assay [4] was “inactive” in each case.

`Cn1c(=O)c2c(ncn2CC2OCCO2)n(C)c1=O`: the Potency entry in [1], in assay [2], in assay [3] and in [4] was “inactive” in each case.

In the case of `CCC(=O)Nc1ccc(O)cc1`, the Potency result in assay [1], in [2], in assay [3] and in [4] was “inactive” in each case.

Regarding `CC(=O)O[C@@]12CO[C@@H]1C[C@H](O)[C@@]1(C)C(=O)[C@H](O)C3=C(C)[C@@H](OC(=O)[C@H](O)[C@@H](NC(=O)OC(C)(C)C)c4ccccc4)C[C@@](O)([C@@H](OC(=O)c4ccccc4)[C@H]21)C3(C)C`, the Potency result in assay [1] and in [2] was “inactive” throughout. Further, the figures for the Potency in assay [3] and in assay [4] were 0.0027 µM (active) and 0.0021 µM (active), respectively.

With `Oc1ccc(C(O)CNCCCCCCNCC(O)c2ccc(O)c(O)c2)cc1O` (stereo unspecified), the Potency result in assay [1], in assay [2], in assay [3] and in assay [4] was “inactive” throughout.

Consider `NC1[C@H]2CN(c3nc4c(cc3F)c(=O)c(C(=O)O)cn4-c3ccc(F)cc3F)C[C@@H]12` (stereo partly specified), for which the Potency result in assay [1] and in assay [2] was “inactive” throughout. Moreover, the Potency in [3] is 2.99 µM (active); in [4] it was 5.31 µM (active).

Regarding `CC(=O)Oc1ccc(C2(c3ccc(OC(C)=O)cc3)C(=O)Nc3ccccc32)cc1`, the Potency result in assay [1] and in assay [3] was “inactive” each time. Also, the Potency in [2] was 5.49 µM (active).

Take `[O-][n+]1cccc(CO)c1`: the Potency entry in [1], in [2], in [3] and in [4] was “inactive” each time.

Turning to `C[C@@H](O)[C@H](N)C(=O)O`, the Potency entry in assay [1], in assay [2], in [3] and in [4] was “inactive” each time.

On to `N[C@@H](CSCCCO)C(=O)O`, for which the Potency result in [1], in assay [2], in assay [3] and in assay [4] was “inactive” in each case.

`COc1ccc2cc1Oc1cc3c(cc1OC)CC[N+](C)(C)[C@H]3Cc1ccc(cc1)Oc1c(OC)c(OC)cc3c1[C@@H](C2)[N+](C)(C)CC3`: the Potency result in assay [1], in assay [2], in [3] and in assay [4] was “inactive” in each case.

With `CC(C)(C)NCC(O)COc1ccc(NC(=O)NC2CCCCC2)cc1` (stereo unspecified), the Potency entry in [1], in assay [2], in assay [3] and in assay [4] was “inactive” in each case.

With `COc1cc(C)c(Cc2cnc(N)nc2N)cc1OC`, the Potency entry in [1], in assay [2], in [3] and in assay [4] was “inactive” throughout.

Turning to `CCCCN1CCCC[C@H]1C(=O)Nc1c(C)cccc1C`, in assay [1], the Potency is 0.275 µM (active). For the same compound, the Potency result in [2], in assay [3] and in assay [4] was “inactive” in each case.

In the case of `CCCCN(CCCC)CCCOC(=O)c1ccc(N)cc1`, in assay [1], the Potency is 0.0309 µM (active). In addition, the Potency result in [2], in assay [3] and in [4] was “inactive” each time.

As to `O=C(O)[C@H](O)c1ccccc1`, the Potency entry in assay [1], in assay [2], in assay [3] and in assay [4] was “inactive” each time.

In the case of `CC(O)COc1ccccc1` (stereo unspecified), the Potency entry in assay [1], in assay [2], in assay [3] and in assay [4] was “inactive” throughout.

In the case of `CCCCN(CCCC)CC(O)c1cc(Cl)cc2c1-c1ccc(Cl)cc1/C2=C/c1ccc(Cl)cc1` (stereo unspecified), the Potency in assay [1] is 0.347 µM (active); in [3] it was 15 µM (active); in assay [4], 13.3 µM (active). Further, in the assay with Papain (Carica papaya), the Potency result was “inactive”.

As to `CCn1cc(C(=O)O)c(=O)c2cnc(N3CCNCC3)nc21`, the Potency entry in [1], in [2], in [3] and in [4] was “inactive” in each case.

As to `CC1(C)CO[C@@H](CC(=O)O)CN1`, the Potency result in [1], in assay [2], in [3] and in assay [4] was “inactive” in each case.

For the compound `COc1ccc(S(=O)(=O)Nc2nnc(CC(C)C)s2)cc1`, the Potency result in assay [1], in assay [3] and in assay [4] was “inactive” in each case. Further, in assay [2], the Potency was 21.9 µM (active).

On to `CCOC(=O)[C@H](CCc1ccccc1)N[C@@H](C)C(=O)N1C(=O)N(C)C[C@H]1C(=O)O`, for which the Potency entry in assay [1], in [2], in assay [3] and in assay [4] was “inactive” in each case.

On to `CC1=C(CC(=O)O)c2cc(F)ccc2/C1=C\c1ccc(S(C)=O)cc1` (stereo unspecified), for which the Potency result (in [1]; in the assay with Papain (Carica papaya)) was “inactive” each time.

`COC(=O)[C@H]1[C@H]2C[C@@H]3c4[nH]c5cc(OC)ccc5c4CCN3C[C@H]2C[C@@H](OC(=O)COc2ccc(OC)cc2)[C@@H]1OC`: the Potency in [1] is 9.77 µM (active). For the same compound, the Potency result in assay [2], in assay [3] and in assay [4] was “inactive” each time.

With `CC1=C(CC(=O)O)c2cc(F)ccc2/C1=C\c1ccc(S(C)(=O)=O)cc1`, the Potency result (in [1]; in the assay with Papain (Carica papaya)) was “inactive” in each case.

`CCCn1cnc2c1c(=O)n(CCCCC(C)=O)c(=O)n2C`: the Potency entry (in assay [1]; in the assay with Papain (Carica papaya); in [3]; in assay [4]) was “inactive” in each case.

Take `N[C@H]1C(O)O[C@H](CO)[C@@H](O)[C@@H]1O` (stereo partly specified): the Potency result in [1], in assay [2], in assay [3] and in assay [4] was “inactive” throughout.

For `O=S(=O)(O)NC1CCCCC1`, the Potency entry in [1], in assay [2], in assay [3] and in [4] was “inactive” in each case.

In the case of `CC1=C(/C=C/C(C)=C/C=C/C(C)=C/C(=O)O)C(C)(C)CCC1`, the Potency entry (in assay [1]; with Papain (Carica papaya)) was “inactive” throughout. Also, in assay [3], the Potency was 21.1 µM (active).

Consider `CC(C)(O)c1ccccc1CC[C@@H](SCC1(CC(=O)O)CC1)c1cccc(/C=C/c2ccc3ccc(Cl)cc3n2)c1`, for which the Potency entry in [1], in assay [2], in assay [3], in [4], in assay [6] and in assay [7] was “inactive” throughout. Moreover, the Potency in [5] is 25 µM (active). Also, the activity in assay [8] is -3.13%; in assay [10] it was -24.6%; in [11], -2.75%. The activity change, negative = inhibition in assay [9] was -3.41%.

In the case of `CC(=O)OCC(=O)[C@@]1(O)CC[C@H]2[C@@H]3CCC4=CC(=O)CC[C@]4(C)[C@H]3C(=O)C[C@@]21C`, the Potency in assay [1] was 3.89 µM (active). Moreover, the Potency entry (in the assay with Papain (Carica papaya); in [3]; in [4]) was “inactive” throughout.

On to `NCCNCCNCCNCCN`, for which the activity change, negative = inhibition in assay [1] is 12.4% [at 11.5 µM] (inactive); in assay [2], 18.2% [at 11.5 µM] (inactive). Moreover, the activity change, negative = viability loss in assay [3] is -1.38% [at 9.23 µM] (inactive). Further, the activity change, negative = cell killing in [4] was -16.9% [at 9.23 µM] (inactive).
